The target in the first test is HLA-DRA. The experiment in a line: pooled miR-30 sensor sort-seq; sequence = guide strand. The note with it: shRNA.
Take AAGTCAAACATAAACTCGCCTG: the sensor-assay potency score (higher = more potent) is -0.837.
As for TTGGTGATCGGAGTATAGTTGG, the sensor-assay potency score (higher = more potent) is -0.222.
Still for that read-out and setting: next, TTAGAGTACGGAGCAATCGAAG: -1.52; TCAAACATAAACTCGCCTGATT: -0.205; TTCGTGAGCACAGTTACCTCTG: 0.227.

For the next test, the target named is HMGB2. Described as above. Particulars: shRNA.
Take TTCTTCTTGTGCTCTTCCCGGC: the sensor-assay potency score (higher = more potent) was -0.526.
In the case of TTAGCTTAGCTGCTTTCTGTTC, the sensor-assay potency score (higher = more potent) is -0.873.
The sequence TTCAAACTTCGACTTCTCCTTT came in with a sensor-assay potency score (higher = more potent) of 0.655.
Take TTTAGGAACATTCAACATCAGA: the sensor-assay potency score (higher = more potent) is -0.879.
On to TTTAGCTTAGCTGCTTTCTGTT, for which the sensor-assay potency score (higher = more potent) was -0.377.
Same read-out and setting: next, TTCTTCTTCTTTGAGCCTGTTG: -0.484; TTTCTTCTTGTGCTCTTCCCGG: -1.12.
In turn, TTCTGGTTCGTTCTTCTTCTTT registered a sensor-assay potency score (higher = more potent) of -0.774.
For the sequence TTTGCAGACATGGTCTTCCATC, the sensor-assay potency score (higher = more potent) was -0.617.
TTTAGGAGCATTGGGGTCCTTT showed a sensor-assay potency score (higher = more potent) of -0.857.
As for TATCTTTGGCTGACTGCTCAGA, the sensor-assay potency score (higher = more potent) was -0.772.

The next test addresses HMGN1. Described as above. Particulars: shRNA.
TTGATAAAAATATTCCTCTGGA showed a sensor-assay potency score (higher = more potent) of 0.157.
TACCAAAAAATAAACAACCAGC: the sensor-assay potency score (higher = more potent) is -1.01.
As for TTTAGTTTCTTGGTTAGCCACT, the sensor-assay potency score (higher = more potent) was -0.724.
TTCGCTTCCACTTTTGCAGGAG: the sensor-assay potency score (higher = more potent) was found to be 0.413.
Consider TTTAGCTGACAACCGCGCCGAT, for which the sensor-assay potency score (higher = more potent) was -0.654.
The same measure, in the same setting: next, TAAGTCTTCTTTAGTTTCTTGG: 0.158; TTAGCTGACAACCGCGCCGATC: -1.18.
On the same count and under the same terms, next, TTATCCTTCGCTGCTGCCTTTT: -1.55; AAGATTTATCCTTCGCTGCTGC: -0.0749; TTGGTTAGCCACTTCGGCCTGT: 0.684.
Take TAGGATATAAAAACTAACCCCC: the sensor-assay potency score (higher = more potent) is -0.107.
Consider TTCTTGGTTAGCCACTTCGGCC, for which the sensor-assay potency score (higher = more potent) was -1.77.

The target of the next test is HMOX1. Described as above. Particulars: shRNA.
TTGAGCAGGAACGCAGTCTTGG gave a sensor-assay potency score (higher = more potent) of -0.286.
Sequence TACAGCAACTGTCGCCACCAGA returned a sensor-assay potency score (higher = more potent) of -0.902.
On the same count and under the same terms, in the case of TTGCGGTGCAGCTCTTCTGGGA it was -0.856.
Same read-out and setting: next, TAGAGCTGCTTGAACTTGGTGG: 0.136.
In turn, TCTTCTATCACCCTCTGCCTGA showed a sensor-assay potency score (higher = more potent) of -0.665.
As to TTGCACTTTGTTGCTGGCCCGC, the sensor-assay potency score (higher = more potent) was -1.2.
AAACACAAGACACAACATCTTT registered a sensor-assay potency score (higher = more potent) of -0.747.
Consider TAGGGGATGACCTCCTGCCAGC, for which the sensor-assay potency score (higher = more potent) was -1.69.
The same measure, in the same setting: in the case of TCTTCTGGGAAGTAGACAGGGG it was -0.217; in that of TCATGAACTCAGCATTCTCTGC, -0.85; in that of TTGAACTTGGTGGCACTGGCAA, -0.865.
In the case of TATAAAAACAACAGAACACAAC, the sensor-assay potency score (higher = more potent) was -1.08.

The values above are taken from the OligoGym collection.
Further: reference of the scale not given here.
